Screening data: PubChem, several laboratories
The list is not random: actives were taken first. Their share in the collection is about 2.9%.
LMP1 NFkB inh: reduces LMP1-driven NF-kappaB luciferase signal; LMP1-induced NF-kappaB luciferase reporter cells, luminescence; inhibition, % at 12.5 µM; 350,000 tested, 0.69% active; in the data active = inhibition above about 41%;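 note: 0% = neutral control wells and 100% = reference inhibitor control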
MITF TRPM1 inh: MITF TRPM1 promoter inhibition in SK-MEL-5 cells; SK-MEL-5 TRPM1 promoter luciferase, 24 h; inhibition, % at 12.5 µM; 330,000 tested, 0.83% active; AID 488899;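 active = mean inhibition across replicates of 60% or more, whatever share of single replicates reaches that level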
KKLEB cytotox: CF airway cell cytotoxicity counter-screen; activity change (cytotoxicity), % at 5 µM; AID 602141; 360,000 tested, 0.36% active; KKLEB CF airway cells viability, ATPlite luminescence, overnight; active compounds read low; cells stimulated with P. aeruginosa culture filtrate;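 active = corrected activity change at or below -50% at 5 µM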
CF NFkB block: inhibitors of cystic fibrosis induced NF-kB; AID 588850; KKLEB NF-kB-GFP reporter, PAF-induced, GFP fluorescence overnight; 360,000 tested, 0.86% active; inhibition, % at 5 µM;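 active = at least 50% inhibition at 5 µM, scaled per plate between neutral and stimulator controls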;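 note: PAF is a Pseudomonas aeruginosa culture filtrate used as stimulus; plate controls were PAF-stimulated DMSO wells for no effect and unstimulated DMSO wells for full effect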
Shn3 3UTR inh: inhibitors of Schnurri-3 3'UTR reporter in osteoblasts | AID 588674 | 360,000 tested, 0.52% active | inhibition, % at 12.5 µM | Clone20 osteoblast Shn3 3'UTR firefly luciferase, 24 h;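 active = mean inhibition of at least 75% with every replicate also reaching 75%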;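 note: 0% = median of neutral control wells and 100% = pilot-screen positive control compound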
Peg3 promoter: inhibitors of Peg3 promoter | HeLa PEG-Prom luciferase reporter, luminescence, overnight | inhibition, % at 20 µM | 360,000 tested, 1.7% active | AID 588405;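 active = inhibition of at least 50% at 20 µM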
* = called active by the depositor; u = inconclusive; x = no result given; ! = not confirmed by another sample.

SMILES	LMP1 NFkB inh	MITF TRPM1 inh	KKLEB cytotox	CF NFkB block	Shn3 3UTR inh	Peg3 promoter
CCOc1ccc(NC(=O)COC(=O)c2c[nH]c3ccccc23)cc1	-2.5	x	-8.3	-6.9	5.4	6.7
O=C(Nc1nc(-c2cc(Cl)sc2Cl)cs1)c1ccc(Br)s1	43.6*	-0.4	-20.9	46.1	-0.8	1.3
CCOc1ccc2nc(SC3CC(=O)N(c4ccc(C)cc4)C3=O)sc2c1 (stereo not drawn)	-1.0	-50.5	-15.1	5.0	95.6*	88.8*
Cc1cccc(-c2ccc3ncnc(NCc4cccnc4)c3c2)c1	-9.4	11.5	-17.4	0.0	22.9	4.7
O=C(Cn1cc(C(F)(F)F)ccc1=O)Nc1ccc2c(c1)OCO2	-0.5	x	7.8	-16.1	12.9	-9.6
COc1ccc(OC)c(NC(=O)COC(=O)c2c3c(nc4ccccc24)CCCC3)c1	31.3	-11.0	-47.5	37.0	90.0*	78.2*
COCCNC(=O)C1(C)CCCN(Cc2ccc3ccccc3c2Br)C1 (stereo not drawn)	x	x	-13.3	26.4	22.5	13.6
CCn1cc(C(=O)NCCCN2CC(C)CC(C)C2)c(=O)c2cc(S(=O)(=O)N(C)C3CCCCC3)ccc21 (stereo not drawn)	3.4	-6.6	-10.5	0.5	-20.6	72.6*
CC(CSC(=O)c1ccccc1)C(=O)N1c2ccccc2CC1C(=O)O (stereo not drawn)	x	x	-2.4	-21.2	-10.2	-5.1
COc1cccc2c1C(=O)c1c(O)c3c(c(O)c1C2=O)C[C@@](O)(C(=O)CO)C[C@@H]3OC1CC(N)C(O)C(C)O1 (stereo partly drawn)	61.9*	59.9	-28.0	9.7	87.2*	95.8*
O=C(CN(c1ccc(Br)cc1)S(=O)(=O)c1ccc(Cl)c([N+](=O)[O-])c1)NCC1CCCO1 (stereo not drawn)	6.8	85.4*	-13.4	47.9	3.1	95.4*
CN(/N=C\c1ccc(O)c(O)c1)c1nc(-c2ccccc2)cc(-c2ccccc2)n1	-17.5	11.8	-1.1	-32.4	91.9*	10.1
CCC(=O)Nc1cccc(-c2cnc3ccccc3n2)c1	-29.9	-50.0	0.3	-1.9	-23.0	-216.3
OC[C@@H]1CN(C2CCCC2)C[C@H](n2cnc3c(NC4CC4)ncnc32)O1	x	x	-0.9	-7.3	-7.0	5.0
CN(C)S(=O)(=O)c1cccn1-c1ncc(C(F)(F)F)cc1Cl	56.4*	11.4	-1.6	-15.3	6.3	-8.0
Cc1ccc(C(=O)Nc2cccc(C(F)(F)F)c2)cc1NC(=O)c1[nH]cnc1C(N)=O	-0.9	1.6	-18.9	14.8	-8.4	-4.9
N#CC1=C2CCCCC2(O)NC1=O (stereo not drawn)	4.7	x	-1.3	-11.7	1.1	1.7
COc1ccc(C(=O)Nn2c(SCC(=O)NCc3ccco3)nc3ccccc3c2=O)cc1	49.5*	3.2	-5.5	9.0	12.5	39.9
CCOc1ccccc1OCC(=O)NC1CCSc2ccccc21 (stereo not drawn)	-9.4	x	-22.1	14.8	14.2	-68.9
O=C(Nc1cccc(NC(=O)c2cccs2)c1)c1ccc([N+](=O)[O-])o1	-57.2	97.7*	1.0	-18.7	63.3	54.7*
CC1CCC(C(C)C)C(OC(=O)Cn2c(-c3ccc(Br)cc3)[n+](C)c3ccccc32)C1 (stereo not drawn)	-0.7	90.7*	-57.3*!	54.5*	20.8	95.6*!
NC(Cc1ccccc1)c1csc(NC(=O)Nc2ccccc2Oc2ccccc2)n1 (stereo not drawn)	x	x	-12.8	6.6	u	103.6*
COc1ccc(S(=O)(=O)Nc2cccc3c2O[C@H](CN(C)C(=O)Nc2ccc4c(c2)OCO4)[C@@H](C)CN([C@H](C)CO)C3=O)cc1	5.7	-3.2	21.2	-17.2	16.3	3.0
COC(=O)c1cc(=O)nc(NN=Cc2ccco2)s1	x	x	-4.8	-2.6	2.7	9.6
O=C(Nc1ccccn1)NC1CCCCC1	84.4*	-7.7	-2.6	-4.0	-12.2	-8.7
SMILES	LMP1 NFkB inh	MITF TRPM1 inh	KKLEB cytotox	CF NFkB block	Shn3 3UTR inh	Peg3 promoter
Nc1cc2ccncc2c2ccccc12	55.8*	-5.9	-6.0	65.0*	10.4	-4.8
CCOC(=O)c1oc2cccc(OCC(O)CNC(C)C)c2c1C (stereo not drawn)	-2.5	2.4	3.1	-2.8	10.4	15.7
Cc1cn([C@H]2C[C@H](O)[C@@H](CNC(=O)CNC(=O)CN)O2)c(=O)[nH]c1=O	6.8	x	-10.0	-5.3	-13.0	-4.3
C=CCN1C(=O)/C(=C/c2ccc(OC(C)=O)c(OCC)c2[N+](=O)[O-])SC1=S	4.6	23.4	-43.7	54.1*	-22.1	-48.5
S=C(NNc1ccnc2cc(Cl)ccc12)Nc1ccc(Cl)cc1Cl	10.9	64.5*	11.9	-34.1	87.9*	52.3*
COCc1nn2c(N)c(-c3ccccc3)cnc2c1-c1ccccc1	-22.9	-104.8	-8.2	15.3	-71.6	-254.6
O=[N+]([O-])c1cccc(/C=N/Nc2cc(Cl)nc(-c3ccccc3)n2)c1	15.0	6.7	-12.9	0.0	11.1	2.4
c1ccc(-n2ncc3c(N4CCCCC4)ncnc32)cc1	40.5*	16.1	-37.3	-18.7	9.4	-2.6
Cn1cc([N+](=O)[O-])c(C(=O)Nc2cc(Oc3ccccc3)cc([N+](=O)[O-])c2)n1	-15.1	82.3*	-29.4	77.9*	95.6*	104.1*
COc1ccc(OCCCn2cc(/C=C3/C(=N)N4C=C(C)SC4=NC3=O)c3ccccc32)cc1	3.1	3.3	-42.5	34.9	-52.0	51.5*
CCCCOc1ccc(C(=O)C(CN2CCOCC2)c2ccccc2)cc1 (stereo not drawn)	-96.0	33.0	-37.7	-18.1	-13.4	96.5*
Cc1noc(/C=C/c2ccccc2F)c1S(=O)(=O)N1CCC(C(=O)N2CCN(C)CC2)CC1	-6.2	-12.4	0.9	4.6	-8.4	4.1
CCOC(=O)C(=O)Nc1nc(-c2ccc3c(c2)CCN3C(=O)C2CC2)c(C)s1	-0.7	-9.1	11.4	-9.4	-12.2	-71.1
CC1=C(C(=O)N2CCOCC2)CC(CC(=O)NC2CCCCC2)C(=O)N1Cc1ccc(C(C)(C)C)cc1 (stereo not drawn)	3.6	x	2.9	-2.1	-23.7	1.0
COc1ccc(C(=O)C(CN2CCCC2)c2ccccc2)cc1 (stereo not drawn)	-31.1	64.2*	-57.8*	53.9*	10.9	104.4*
CC(=NNc1nc2ccccc2s1)c1ccncn1	68.1*	37.8	-6.9	-24.1	88.4*	-17.5
Cc1cc(=O)[nH]c(N=N/C(=N/Nc2ccccc2C)c2ccccc2)n1	50.5*	41.0	2.2	-0.1	20.5	22.2
COCCn1c(C)cc(C2=NNC(=Nc3ccccc3F)SC2)c1C	64.3*	66.8*	-4.0	0.4	67.4	6.0
CCN(CC)CCNC(=O)c1c(O)c2cc(OC)c(OC)cc2[nH]c1=O	55.3*	2.3	1.2	-7.8	0.6	-2.5
COc1ccc(S(=O)(=O)N(C)C[C@@H]2OCc3cnnn3CCCC(=O)N([C@H](C)CO)C[C@@H]2C)cc1	-12.2	x	13.3	-38.0	-16.4	-24.8
COc1ccc(-c2sc3cc4c(cc3c2-c2ccc(OCCN3CCCCC3)cc2)OCO4)cc1	-19.5	18.6	-77.6*	71.8*	20.1	89.7*
COc1ccc(/C=C/C(=O)OCC(=O)NCCc2ccccc2)c(OC)c1	-5.4	1.7	12.2	-8.9	-4.8	6.6
